{"source": "PubChem BioAssay AID651599", "about": "(National Center for Advancing Translational Sciences (NCATS), 2012)", "note": "Records with an inconclusive call do not appear. A number with no mark means an inactive call. The source made the active and inactive calls. The call rests on the fitted dose curve; in most records, active means well fitted inhibition curve with a large enough effect; inconclusive means small, poorly fitted or top-dose-only effect; inactive means no such curve, though single readings can be large or run the other way. On the % scale 0 is the no-effect control and ±100 the full control effect; potency means the concentration at half of the fitted maximal effect.", "data": [{"target": "Tumor susceptibility gene 101 protein (Homo sapiens) (UniProt Q99816)", "sequence (Q99816 whole entry, looked up, the tested form may be a part)": "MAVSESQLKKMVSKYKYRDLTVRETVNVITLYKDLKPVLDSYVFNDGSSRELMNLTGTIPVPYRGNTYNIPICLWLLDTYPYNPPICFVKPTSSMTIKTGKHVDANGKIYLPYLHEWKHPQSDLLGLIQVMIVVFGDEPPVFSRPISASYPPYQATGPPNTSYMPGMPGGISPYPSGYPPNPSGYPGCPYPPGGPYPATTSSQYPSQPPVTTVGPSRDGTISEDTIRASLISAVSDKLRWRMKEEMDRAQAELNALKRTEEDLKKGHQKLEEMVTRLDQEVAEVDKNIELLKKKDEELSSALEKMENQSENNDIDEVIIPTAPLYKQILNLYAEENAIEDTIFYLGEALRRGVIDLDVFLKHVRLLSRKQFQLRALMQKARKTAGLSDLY", "assay": "qHTS Assay for Iinhibitors of HIV-1 Budding by Blocking the Interaction of PTAP/TSG101: Hit Validation in TR assay", "conditions": "Tsg101 binding domain + Texas Red-labeled PTAP peptide, fluorescence polarization, 20 min; series mostly up to 57.5 µM; activity change, negative = inhibition: at the top concentration", "source_text": "Stages of the HIV-1 replication cycle, specifically virus assembly and release, provide underexploited targets for the development of novel antiviral inhibitors. The late stages of HIV-1 replication are mediated by the Gag precursor protein, Pr55Gag. Expression of Pr55Gag is both necessary and sufficient for the production of virus-like particles from Gag-expressing cells. The Gag protein hijacks key host proteins involved in endocytic machinery of the host cell to promote endosomal processing and viral budding. The budding process requires a direct interaction between a […] (PTAP) motif in the p6 domain of Gag and the cellular endosomal sorting protein known as Tsg101. In this way, the Gag PTAP motif promotes the host cells to recruit viral particles to the plasma membrane where the new viral particles are released, effectively turning the host cells into viral factories. A fluorescence anisotropy assay has been developed to quantitatively measure the PTAP-Tsg101 interaction which can be used to screen for inhibitors of this interaction.\nThis hit validation assay is similar to the primary assay but uses the Texas Red label instead of FITC.\nNIH Molecular Libraries Probe Production Network [MLPCN]\nNIH Chemical Genomics Center [NCGC]\nPI Name: Dr. Eric Freed, NCI\nTwo uL of the Tsg101 binding domain in buffer (10 mM HEPES pH 7.5; 0.15 M NaCl, 0.01% Tween 20; 3 mM EDTA;0.1 mM TCEP) was dispensed into Greiner black MB 1536-well plates (final concentration 10 uM). Then, 23 nL of compounds or DMSO were delivered to each well using a pin tool. Finally, 2 uL of a TR-labeled peptide containing the PTAP motif (1) in the same buffer was dispensed (50 nM final concentration) and the binding was allowed to proceed for 20 min. at r.t. Fluorescent polarization was determined using TR excitation and polarized emission filters on a Perkin Elmer Viewlux.\nKeywords: Tsg101, PTAP, Gag, HIV, fluorescent polarization, MLSMR, MLPCN, NIH Roadmap, qHTS, NCGC", "units": {"activity change, negative = inhibition": "%"}, "values": [{"smiles": "CCC1CCCCN1C(=O)c1cc2cc(Br)ccc2oc1=O", "note": "(stereo not given)", "activity change, negative = inhibition": -6.72}, {"smiles": "Cn1nc([N+](=O)[O-])c(C(C#N)c2nc3ccccc3n2C)c(Cl)c1=O", "note": "(stereo not given)", "activity change, negative = inhibition": -9.59}, {"smiles": "COc1ccccc1NC(=O)C(C)OC(=O)C1CC(=O)N(c2ccc3c(c2)OCCO3)C1", "note": "(stereo not given)", "activity change, negative = inhibition": 2.66}, {"smiles": "N=C1/C(=C/c2coc3ccccc3c2=O)C(=O)N=C2SC(c3ccco3)=NN12", "activity change, negative = inhibition": -1.87}, {"smiles": "CCCCCCc1cc2cc(C(=O)NC)c(=N)oc2cc1O", "activity change, negative = inhibition": -3.42}, {"smiles": "COc1c([N+](=O)[O-])c(=O)n(-c2ccccc2)c2ccccc12", "activity change, negative = inhibition": -0.146}, {"smiles": "CN1CC=C2C(C#N)=C(N)C(C#N)(C#N)[C@H](c3ccoc3)[C@H]2C1", "activity change, negative = inhibition": 2.73}, {"smiles": "COc1cc2c(cc1OC)-c1cc3ccc4c(c3c[n+]1CC2)OCO4", "activity change, negative = inhibition": -22.7}, {"smiles": "CC(=O)Nc1ccc(N2C(=O)c3cccc4c(O)ccc(c34)C2=O)cc1", "activity change, negative = inhibition": -14.6}, {"smiles": "CC(OC(=O)c1c2c(nc3ccccc13)/C(=C\\c1ccc3c(c1)OCO3)CCC2)C(=O)Nc1ccc(S(N)(=O)=O)cc1", "note": "(stereo not given)", "activity change, negative = inhibition": 27.4}, {"smiles": "Cc1nc(Nc2ccc(S(=O)(=O)N3CCCCC3C)cc2)c2nnn(Cc3ccccc3)c2n1", "note": "(stereo not given)", "activity change, negative = inhibition": 0.993}, {"smiles": "N#CC(C(=O)NC1CC1)c1nc2ccccc2nc1N1CCCC1", "note": "(stereo not given)", "activity change, negative = inhibition": 35.9}, {"smiles": "CC1CCN(c2ccc3c(c2)S(=O)(=O)c2cccc(C(=O)NCc4cccc(F)c4)c2C3=O)CC1", "activity change, negative = inhibition": -8.5}, {"smiles": "CCCCn1c(=O)[nH]c2nc3cc(N)ccc3nc2c1=O", "Potency": "11.6 µM (active)"}, {"smiles": "CNc1ccc2c3c(cccc13)C(=O)N(C)C2=O", "activity change, negative = inhibition": 22.8}, {"smiles": "Cc1ccc(Nc2ccc([N+](=O)[O-])ccc2=O)cc1", "activity change, negative = inhibition": -6.67}, {"smiles": "COc1ncnc2c1N=C1CC(C)(C)CC(N)=C1S2", "activity change, negative = inhibition": -9.77}, {"smiles": "O=C1c2ccccc2S(=O)(=O)c2cc(N3CCN(C(=O)c4ccccc4)CC3)ccc21", "activity change, negative = inhibition": 5.28}, {"smiles": "Cc1ccc(N=Cc2c(O)ccc3ccccc23)cc1F", "activity change, negative = inhibition": 18.9}, {"smiles": "CSCC(C)N1CCC(n2nccc2NC(=O)CCCc2ccccc2)CC1", "note": "(stereo not given)", "activity change, negative = inhibition": 15.5}, {"smiles": "O=Cc1nccc2ccccc12", "activity change, negative = inhibition": 395}, {"smiles": "N#CC(C(=O)OC1CCCCC1)c1nc2ccccc2nc1N1CCOCC1", "note": "(stereo not given)", "activity change, negative = inhibition": 2.32}, {"smiles": "N#C/C(=C\\c1ccccn1)c1nc2ccccc2s1", "activity change, negative = inhibition": 40.6}, {"smiles": "COc1cc(OC)c(-c2c3cc(O)c(=O)cc-3oc3cc(O)c(O)cc23)cc1OC", "activity change, negative = inhibition": -25.9}, {"smiles": "O=c1oc2ccccc2nc1/C=C(\\O)c1ccc(Br)cc1", "activity change, negative = inhibition": 1.32}, {"smiles": "Nc1cccc(N2C(=O)c3cccc4c(N)ccc(c34)C2=O)c1", "activity change, negative = inhibition": -15}, {"smiles": "O=S(=O)(Nc1cccc(-c2ccc(N3CCCCCC3)nn2)c1)c1cccc(F)c1", "activity change, negative = inhibition": 11.7}, {"smiles": "CC(=O)N1c2ccccc2C(=O)C1N1CCCCC1", "note": "(stereo not given)", "activity change, negative = inhibition": 7.64}, {"smiles": "O=C1Nc2ccc(F)cc2C12Nc1ccccc1-c1nnc(SCc3ccccc3)nc1O2", "note": "(stereo not given)", "activity change, negative = inhibition": -29.8}, {"smiles": "CCOC(=O)/C(C#N)=C(C)/C=C1\\Sc2ccccc2N1CC", "activity change, negative = inhibition": 23.7}, {"smiles": "CCCCNc1c2c3c(cccc3n(C)c1=O)C(=O)c1ccccc1-2", "activity change, negative = inhibition": -9.99}, {"smiles": "CCOC(=O)N1CCN(c2nc3ccccc3nc2C(C#N)S(=O)(=O)c2ccc(C)cc2)CC1", "note": "(stereo not given)", "activity change, negative = inhibition": 156}, {"smiles": "CCN(CC)c1ccc(/C=C/C(=O)c2ccc(Br)cc2)cc1", "Potency": "16.3 µM (active)"}, {"smiles": "CCOC(=O)c1cnc2ccc(OC)cc2c1Nc1ccc(N2CCN(C)CC2)cc1", "activity change, negative = inhibition": -0.735}, {"smiles": "CN(C)CCCN1C(=O)c2cccc3c(Br)ccc(c23)C1=O", "activity change, negative = inhibition": 57.8}, {"smiles": "CC(C)(C)C(=O)c1sc2nc(-c3cccs3)cc(C(F)(F)F)c2c1N", "activity change, negative = inhibition": -10.8}, {"smiles": "CN1CCc2c(sc(NC(=O)CSc3ccc(F)cc3)c2-c2nc3ccccc3s2)C1", "activity change, negative = inhibition": -9.11}, {"smiles": "COc1ccccc1N1C(=O)c2cccc3c(N(C)CCO)ccc(c23)C1=O", "activity change, negative = inhibition": 20}, {"smiles": "CC1(C)Cc2c(C#N)c(SCCC#N)nc(N3CCOCC3)c2CS1", "activity change, negative = inhibition": 29.3}, {"smiles": "CNc1c2cccc(C)c2nc2c(C(=O)NCCN(C)C)cccc12", "activity change, negative = inhibition": -2.06}]}]}
